Hit rate of the full screen: of about 140,000 compounds, about 240 (0.17%) were called active. Not shown: some 9% with an inconclusive outcome. This excerpt belongs to a sample that is enriched for actives. Values without a mark were called inactive. The call rests on the fitted dose curve; in most records, active means well fitted inhibition curve with a large enough effect; inconclusive means small, poorly fitted or top-dose-only effect; inactive means no such curve, though single readings can be large or run the other way.
assay: Primary qHTS assay for inhibitors of alpha-synuclein gene (SNCA) expression; settings: HEK-293 SNCA-luciferase knock-in, luminescence, 24 h; series mostly up to 57.2 µM; activity change, negative = inhibition: at the top concentration; further: nearly all actives have a fitted effect of over 45% in size
Source text: Assay Submitter (PI): Daniel R. Scoles Ph.D.
Department of Neurology, University of Utah, Salt Lake City, Utah
Accumulation of alpha-synuclein is a main underlying pathological feature of Parkinson's disease (PD) and alpha-synucleinopathies, for which lowering expression of the alpha-synuclein gene (SNCA) is a potential therapeutic avenue. Using a cell-based luciferase reporter of SNCA expression we performed a quantitative high throughput screen (qHTS) of 155,885 compounds in dose response. The screening assay was generated using genome editing to insert the luciferase gene downstream and in frame of the SNCA gene in HEK-293 cells (1). A viability counterscreen using GF-AFC was used to eliminate cytotoxic and false positive compounds. After in silico analysis (clustering, removal of frequent hitter nuisance chemotypes), inhibitor compounds from the primary screen were selected for follow up and re-tested at 11-doses in the SNCA-luc cells (luciferase and GF-AFC confirmation), and in CMV-luc expressing cell line to flag general transcriptional repressors.
Described herein are the results of the primary screen for SNCA inhibitors; decrease in luciferase signal (inhibition of the SNCA gene expression) is the desired output for this assay.
1. Dansithong, W., Paul, S., Scoles, D. R., Pulst, S. M., and Huynh, D. P. (2015) Generation of SNCA Cell Models Using Zinc Finger Nuclease (ZFN) Technology for Efficient High-Throughput Drug Screening. PLoS ONE 10, e0136930.
SEQUENCE No. (e.g., 1, 2, 3, etc.); […] (e.g., Cells, Incubation, Reagent, etc.); VALUE; DESCRIPTION
1; Cells; 4 uL; Dispense 1500 HEK-293-SNCA-luc cells/well into Greiner 1536-well white / solid bottom tissue culture treated plate. The plate was covered with metal lids with gas-exchange holes.
2; Incubate; 24 hours; Incubate at 37C, 5% CO2, 95% RH.
3; Compounds; 23 nL; Compounds and controls were transferred via a Kalypsys Pin Tool (Wako USA) equipped with a 1536-slotted pin array. The plate was covered with metal lids with gas-exchange holes.
4; Incubate; 24 hours; Incubate at 37C, 5% CO2, 95% RH.
5; Dispense; 1 uL; Dispense Gly-Phe-7-amino-4-trifluoromethylcoumarin (GF-AFC, prepared at 125 uM in PBS) was added. The plate was covered with metal lids with gas-exchange holes.
6; Incubate; 30 min; Incubate at 37C, 5% CO2.
7; Detector; Fluorescence; Measure fluorescence with ViewLux microplate reader (PerkinElmer) equipped with 405/10 excitation and 540/25 emission filters.
8; Dispense; 3 uL; Dispense ONE-Glo ([…]) lucifase detection reagent was added to each well. Plates were covered with metal lids with gas-exchange holes.
9; Incubate; 15 min; Incubate at room temperature.
10; Detector; Luminescence; Measure luminescence with ViewLux microplate reader (PerkinElmer) equipped with clear filters.
NOTES (numbers refer to sequence above)
1; HEK-293-SNCA-luc were cultured and suspended in phenol-red free DMEM (4.5 g/L glucose, 25 mM HEPES, cat #21063 (Thermo)).
3; Compounds were added to the assay plate in an 11-point intra plate dose response, 1:3 titration in DMSO with a final concentration range of […]. Vehicle-only plates, with DMSO being pin-transferred to every well, were inserted at the beginning of screening runs to confirm expected assay performance. Activity was normalized to wells containing medium only (-100% activity, full inhibition) and SNCA-luc cells treated with DMSO vehicle control (0% activity), contained on the same plate as test samples.
10; Signals were analyzed, and dose-response curves were fit using the Hill equation. Compounds in curve classes -1.1, -1.2, -2.1, -2.2 in the SNCA-luc assay were considered active. Compounds were eliminated from further consideration if also active (curve class -1.1, -1.2, -1.3, -1.4, -2.1, -2.2, -2.3, -2.4) in the GF-AFC cytotoxicity assay.
Potency means the concentration at half of the fitted maximal effect.

Row | Structure (SMILES) | activity change, negative = inhibition | Potency
1 | COC[C@H]1CCCN1C(=O)C[C@@H]1C[C@H]2O[C@H](CNC(=O)N[C@@H](C)c3ccccc3)[C@@H](O)[C@H]2O1 | 3.35% | 
2 | COc1ccc(CC(=O)N2CC[C@@H](CC(=O)O)[C@@H](CCN(C)c3ccccc3)C2)cc1 | -13.9% [at 87.6 µM] | 
3 | CC(=O)Nc1cccc(-c2cn(C)c(=O)n3cc(COc4ccnn4C)nc23)c1 | 6.13% [at 87.6 µM] | 
4 | COc1ccc(CC2CCOC3(CCN(C(=O)NCC(C)C)CC3)C2)cc1 (centres undefined) | -8.11% | 
5 | CS(=O)(=O)N(Cc1ccccn1)C1CN(C(=O)NCCc2ccccc2)C1 | -15.2% | 
6 | COc1ccccc1CCC(=O)N1C[C@H](N)C[C@H]1C(=O)NC(C)C | -20.2% | 
7 | C=CCn1nc(C(=O)N2CCOCC2)c2c1CCC(NCC1(c3ccccc3)CCCCC1)C2 (centres undefined) | 5.82% | 
8 | COCC(=O)N1CC(C(=O)NCCc2ccccn2)C2(CCOCC2)C1 (centres undefined) | -5.39% | 
9 | CCOc1ccc(NC(=O)CSc2c3c(nc4ccccc24)CCCC3)cc1 |  | 28.2 µM (active)
10 | O=C(NCCc1ccccn1)c1ccc2c(c1)N(S(=O)(=O)c1ccccc1)CC2 | 46.9% | 
11 | CCOC(=O)C1CCCN(C(=O)Cc2ccc(N(Cc3cccc(F)c3)C(=O)c3ccco3)cc2)C1 (centres undefined) | -23.9% | 
12 | CC(C)(C)C(=O)N1CCc2nc(-c3ccc(Cl)cc3)nc(-c3ccccc3)c2C1 | 8.29% | 
13 | COc1cccc(CNC(=O)c2cc(-c3cccnc3)nc3c2cnn3C)c1 | -17.4% | 
14 | CCOc1ccc2c(n1)CCN(C(=O)NC1CCCCC1)C2 | 37.6% | 
15 | NCc1ccccc1-c1cccc(O)c1 | -17.9% [at 87.6 µM] | 
16 | CC(=O)c1cnc2ccc(-c3cc(Cl)c(O)c(Cl)c3)nc2c1NC1CCC(CN(C)C)CC1 (centres undefined) |  | 0.027 µM (active)
17 | O=C1NC2(Cc3ccccc31)CN([S+](=O)([O-])c1ccccc1)C2 | -1.01% | 
18 | CC(C)NC(=O)C1CCC(Cn2c(=O)c3sccc3n(Cc3ccc(F)cc3)c2=O)CC1 (centres undefined) | -16.7% | 
19 | O=C(c1nc2cccnc2n(Cc2ccccc2)c1=O)N1CCN([S+](=O)([O-])c2ccccc2)CC1 | -16.6% | 
20 | CCCNC(=O)C(NC(=O)c1ccccc1C)C1CCN(C(=O)c2ccc(OC)cc2)CC1 (centres undefined) | 17.1% | 
21 | Cc1cccc(Cc2c(C)nc3nc(SCc4ccccc4Cl)nn3c2C)c1 | 12.7% | 
22 | Cc1ccc(-c2noc([C@@H]3C[C@@H](O)CN3Cc3cccc(C#N)c3)n2)cc1F | 50% [at 87.6 µM] | 
23 | COc1ccc(-c2nc3ccncc3[nH]2)cc1 |  | 10 µM (active)
24 | COc1ccc(-c2ccc3c(n2)CN(CCOc2ccccc2)C(=O)CO3)cc1F | -7.82% [at 87.6 µM] | 
25 | CC1=C[C@@H](CNC(=O)Nc2ccccc2)[C@H](C(C)C)C[C@H]1CC(=O)NCCN(C)C | 10.4% [at 87.6 µM] | 

Row | Structure (SMILES) | activity change, negative = inhibition | Potency
26 | COc1ccc(-c2nc(CN3CCOC(CN)C3)c(C)o2)c2ccccc12 (centres undefined) | 1.15% | 
27 | Cn1ncc2c(C(=O)NCc3cccs3)cc(-c3ccc(Cl)nc3)nc21 | -4.22% | 
28 | COc1cccc(-c2cccc(C(=O)N3CCCC3C(=O)NCc3ccccc3Cl)c2)c1 (centres undefined) | 0.109% | 
29 | Cc1ccc(C(=O)N2CCCN(C(=O)C3CC3)c3ccccc32)cc1F | -19.9% | 
30 | Cc1nn2c(c1-c1ccccc1N1CCCC1)N(C(=O)c1ccc(Oc3ccccc3)cc1)CCC2 | 16.9% | 
31 | CC[C@H]1CN(C(=O)Nc2cccc(C(F)(F)F)c2)CC[C@H]1CC(=O)NCCSC | -20% [at 87.6 µM] | 
32 | O=C(c1cccs1)N1CC[C@H](c2nnc(Cc3c[nH]c4ccccc34)o2)C1 | -17.1% [at 87.6 µM] | 
33 | Cc1cc(C)cc(-n2ccnc2SCC(=O)Nc2nc3ccccc3s2)c1 | 8.94% | 
34 | CC1(C)[C@H](Cc2cc(CC3CCCCC3)on2)C[C@@H]1NC1CCOCC1 | -20.1% [at 87.6 µM] | 
35 | O=C(NCc1cccc(F)c1)c1c[nH]c2ncccc12 | 38.6% [at 87.6 µM] | 
36 | N[C@@H]1CCN(Cc2cccc(Oc3ccc(F)cc3)c2)C[C@H]1O | 16.8% | 
37 | CCN1C(=O)c2ccccc2Sc2ccc(NC(=O)Cc3ccc(OC)cc3)cc21 | -20.1% | 
38 | CC(C)=CCC1(CO)CCCN(Cc2ccccc2OCCO)C1 (centres undefined) | -6.74% | 
39 | COc1cccc(CCC(=O)N2CCCN(S(C)(=O)=O)c3ccccc32)c1 | 15.4% | 
40 | COc1ccc(-c2cc(N3CCCC(NC(=O)c4cccc(Cl)c4)C3)n[nH]2)cc1 (centres undefined) | 5.49% | 
41 | Cc1ccccc1C(=O)N1CCC(C(=O)N2CCC(c3nc4ccncc4[nH]3)C2)CC1 (centres undefined) | 6.85% | 
42 | COc1ccc(C(=O)N2CCCC2C(=O)N2CCCC2c2nc3ccncc3[nH]2)cc1 (centres undefined) | -1.63% | 
43 | CCCCn1c(=O)c(C(=O)NCCSC)nc2cccnc21 | 3.61% [at 87.6 µM] | 
44 | Cc1cc(OC2CN(C(=O)c3ccccc3F)C2)ccc1F | 16.4% [at 87.6 µM] | 
45 | COc1ccccc1Nc1ccnc(N2CCC(C(=O)N3CCC(c4ccccc4)CC3)CC2)n1 | 20.6% | 
46 | Cn1nc(C2CC2)cc1NC(=O)c1ccc(C(F)(F)F)cc1 | 124% [at 87.6 µM] | 
47 | O=C(NCC1CC1)c1ccc2nnc(Cc3ccc(Cl)cc3)n2c1 | -11.1% | 
48 | O=[S+]([O-])(c1ccccc1)N1CC2(CCCCN2Cc2cccnc2)Cc2ccccc21 (centres undefined) | -16% | 
49 | COC(=O)c1cccc(NC(=O)N2CCc3c(nc4cc(-c5ccccc5)[nH]n4c3=O)C2)c1 | 37.1% | 
